Source: the supplement of paper PMC10849652
The full data set covers some 8,800 targets. This sample favours those with a hit. About 0.5% of all pairs of compound and target were hits. Unmarked numbers belong to inactive results.

Assays:
Test in all cases: log2 fold change, soluble protein after heating vs DMSO (PISA); higher = thermal stabilisation; K562 lysate, 10 uM; active = over 0.2 and 3.5 SD of the protein, either way, in both replicates (recomputed)
[1] = compound: Cc1cn(-c2cc(NC(=O)c3ccc(C)c(Nc4nccc(-c5cccnc5)n4)c3)cc(C(F)(F)F)c2)cn1 [nilotinib]
Outline: (§1)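 Soluble protein was defined as the supernatant remaining after 21,000xg for 90 min, following pooling of heated aliquots and adjustment to 0.5% NP-40 at 4°C. Before that, crude K562 extract at 1 mg/mL protein in PBS pH 7.4 with 1 mM MgCl2 was treated with 10 μM compound for 30 min and heated for 3 min across 48°C-58°C. Quantification used TMTpro 16plex LC-MS/MS with channel sums equalised, and values are log-two fold changes in thermal stability relative to solvent controls from duplicates.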

[2] = compound: Cc1nc(Nc2n[nH]c3c2CN(C(=O)N[C@H](CN(C)C)c2ccccc2)C3(C)C)c2sccc2n1
Outline: as §1

[3] = compound: Cc1nc(Nc2ncc(C(=O)Nc3c(C)cccc3Cl)s2)cc(N2CCN(CCO)CC2)n1 [dasatinib]
Outline: as §1

[4] = compound: Cc1ncc(-c2ccnc(Nc3ccc(S(C)(=O)=O)cc3)n2)n1C(C)C
Outline: as §1

[5] = compound: Cn1cc(-c2ccc3c(c2)CCN3C(=O)Cc2cccc(C(F)(F)F)c2)c2c(N)ncnc21
Outline: as §1

[6] = compound: Cn1cc(CNCC2CCN(c3ncc(C(=O)NO)cn3)CC2)c2ccccc21 [quisinostat]
Outline: as §1

[7] = compound: Cn1cncc1[C@@](N)(c1ccc(Cl)cc1)c1ccc2c(c1)c(-c1cccc(Cl)c1)cc(=O)n2C [tipifarnib]
Outline: as §1

[8] = compound: NC(=O)Nc1cc(-c2cccc(F)c2)sc1C(=O)N[C@H]1CCCNC1
Outline: as §1

[9] = compound: NC(=O)c1cnc(N[C@@H]2CCCC[C@@H]2N)nc1Nc1cccc(-n2nccn2)c1
Outline: as §1

[10] = compound: NC1(c2ccc(-c3nc4ccn5c(=O)[nH]nc5c4cc3-c3ccccc3)cc2)CCC1
Outline: as §1

[11] = compound: NCC(=O)Nc1ccc(-n2nc(C(F)(F)F)cc2-c2ccc3c(ccc4ccccc43)c2)cc1
Outline: as §1

[12] = compound: O=C(CCCCCCC(=O)Nc1ccccc1)NO [vorinostat]
Outline: as §1

[13] = compound: O=C(O)c1ccc2c(c1)nc(Nc1cccc(Cl)c1)c1ccncc12 [silmitasertib]
Outline: as §1

[14] = compound: O=C1NC(=O)C(c2cnc3ccccn23)=C1c1cn2c3c(cc(F)cc13)CN(C(=O)N1CCCCC1)CC2
Outline: as §1

[15] = compound: c1cn2cc(-c3ccc4cn[nH]c4c3)nc(Nc3ccc(N4CCOCC4)cc3)c2n1 [entospletinib]
Outline: as §1

Chain of UniProt O95208 (O95208 whole entry, looked up): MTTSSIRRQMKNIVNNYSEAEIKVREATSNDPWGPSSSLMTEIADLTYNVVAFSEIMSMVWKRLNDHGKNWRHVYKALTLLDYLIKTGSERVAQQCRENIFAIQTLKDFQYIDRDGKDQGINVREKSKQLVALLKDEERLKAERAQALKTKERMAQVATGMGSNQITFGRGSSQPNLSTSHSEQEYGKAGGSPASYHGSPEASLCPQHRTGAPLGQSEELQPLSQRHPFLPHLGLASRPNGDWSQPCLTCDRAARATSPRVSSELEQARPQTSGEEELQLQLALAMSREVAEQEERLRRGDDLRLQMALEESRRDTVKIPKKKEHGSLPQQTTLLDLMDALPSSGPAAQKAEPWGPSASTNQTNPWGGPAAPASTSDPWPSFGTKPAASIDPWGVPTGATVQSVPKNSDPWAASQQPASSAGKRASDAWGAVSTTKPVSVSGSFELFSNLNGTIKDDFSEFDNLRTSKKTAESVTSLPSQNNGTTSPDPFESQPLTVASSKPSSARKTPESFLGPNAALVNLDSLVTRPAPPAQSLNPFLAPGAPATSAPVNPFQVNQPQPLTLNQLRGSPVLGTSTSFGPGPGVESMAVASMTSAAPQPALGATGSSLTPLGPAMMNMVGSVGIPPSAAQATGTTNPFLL
Chain of UniProt Q8TB52 (Q8TB52 whole entry, looked up): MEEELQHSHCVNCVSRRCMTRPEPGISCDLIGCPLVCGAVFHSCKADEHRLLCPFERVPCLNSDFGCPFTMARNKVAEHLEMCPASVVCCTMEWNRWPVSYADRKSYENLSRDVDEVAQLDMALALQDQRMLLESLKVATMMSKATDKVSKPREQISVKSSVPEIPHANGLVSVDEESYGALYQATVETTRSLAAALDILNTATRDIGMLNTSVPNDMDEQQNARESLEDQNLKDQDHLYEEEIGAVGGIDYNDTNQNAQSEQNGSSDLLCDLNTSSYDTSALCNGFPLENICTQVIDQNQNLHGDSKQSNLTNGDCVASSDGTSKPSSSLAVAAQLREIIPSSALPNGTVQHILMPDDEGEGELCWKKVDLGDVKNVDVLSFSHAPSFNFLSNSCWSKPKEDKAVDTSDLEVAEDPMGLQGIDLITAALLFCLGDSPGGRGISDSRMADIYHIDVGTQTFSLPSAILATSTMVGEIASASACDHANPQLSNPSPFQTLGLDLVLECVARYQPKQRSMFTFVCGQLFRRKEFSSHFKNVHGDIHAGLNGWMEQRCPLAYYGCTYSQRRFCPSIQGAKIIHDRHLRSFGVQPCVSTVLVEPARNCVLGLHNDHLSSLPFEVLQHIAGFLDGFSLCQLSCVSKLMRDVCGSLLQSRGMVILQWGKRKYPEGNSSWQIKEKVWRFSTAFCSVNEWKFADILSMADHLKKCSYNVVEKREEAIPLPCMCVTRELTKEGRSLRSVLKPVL
Chain of UniProt Q56P03 (Q56P03 whole entry, looked up): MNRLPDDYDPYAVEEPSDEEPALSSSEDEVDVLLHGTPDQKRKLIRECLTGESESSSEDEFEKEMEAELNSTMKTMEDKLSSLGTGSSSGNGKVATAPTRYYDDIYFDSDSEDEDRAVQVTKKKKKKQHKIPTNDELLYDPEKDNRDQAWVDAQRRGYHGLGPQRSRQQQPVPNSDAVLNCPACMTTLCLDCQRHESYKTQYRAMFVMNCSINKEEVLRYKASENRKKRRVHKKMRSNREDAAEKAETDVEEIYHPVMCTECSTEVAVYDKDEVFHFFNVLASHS
Chain of UniProt O94905 (O94905 whole entry, looked up): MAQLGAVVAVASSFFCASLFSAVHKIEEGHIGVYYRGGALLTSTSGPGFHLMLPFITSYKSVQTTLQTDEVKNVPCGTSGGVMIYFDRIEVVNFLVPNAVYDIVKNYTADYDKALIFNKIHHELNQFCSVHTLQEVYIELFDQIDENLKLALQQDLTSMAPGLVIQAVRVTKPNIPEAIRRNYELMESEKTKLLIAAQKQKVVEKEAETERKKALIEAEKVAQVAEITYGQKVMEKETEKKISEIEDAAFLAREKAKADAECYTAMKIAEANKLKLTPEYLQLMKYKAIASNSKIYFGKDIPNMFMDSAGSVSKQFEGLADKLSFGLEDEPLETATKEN
Chain of UniProt P41214 (P41214 whole entry, looked up): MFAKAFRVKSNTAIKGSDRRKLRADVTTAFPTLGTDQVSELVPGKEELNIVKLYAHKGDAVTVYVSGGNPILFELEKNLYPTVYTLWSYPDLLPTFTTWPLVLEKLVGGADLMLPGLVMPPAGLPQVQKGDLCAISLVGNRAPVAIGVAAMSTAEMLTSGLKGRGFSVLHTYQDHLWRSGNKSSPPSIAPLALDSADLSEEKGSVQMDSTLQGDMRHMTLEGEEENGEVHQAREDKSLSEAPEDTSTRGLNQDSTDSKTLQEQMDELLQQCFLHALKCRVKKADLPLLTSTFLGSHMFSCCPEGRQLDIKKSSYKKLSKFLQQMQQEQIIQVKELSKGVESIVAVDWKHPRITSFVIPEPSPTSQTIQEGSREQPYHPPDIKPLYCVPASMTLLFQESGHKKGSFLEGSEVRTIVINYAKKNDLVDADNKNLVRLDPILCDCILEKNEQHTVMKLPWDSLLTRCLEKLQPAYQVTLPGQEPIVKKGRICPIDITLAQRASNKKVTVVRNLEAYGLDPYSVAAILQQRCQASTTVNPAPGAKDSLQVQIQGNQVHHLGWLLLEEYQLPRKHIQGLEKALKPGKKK
Chain of UniProt Q7L8L6 (Q7L8L6 whole entry, looked up): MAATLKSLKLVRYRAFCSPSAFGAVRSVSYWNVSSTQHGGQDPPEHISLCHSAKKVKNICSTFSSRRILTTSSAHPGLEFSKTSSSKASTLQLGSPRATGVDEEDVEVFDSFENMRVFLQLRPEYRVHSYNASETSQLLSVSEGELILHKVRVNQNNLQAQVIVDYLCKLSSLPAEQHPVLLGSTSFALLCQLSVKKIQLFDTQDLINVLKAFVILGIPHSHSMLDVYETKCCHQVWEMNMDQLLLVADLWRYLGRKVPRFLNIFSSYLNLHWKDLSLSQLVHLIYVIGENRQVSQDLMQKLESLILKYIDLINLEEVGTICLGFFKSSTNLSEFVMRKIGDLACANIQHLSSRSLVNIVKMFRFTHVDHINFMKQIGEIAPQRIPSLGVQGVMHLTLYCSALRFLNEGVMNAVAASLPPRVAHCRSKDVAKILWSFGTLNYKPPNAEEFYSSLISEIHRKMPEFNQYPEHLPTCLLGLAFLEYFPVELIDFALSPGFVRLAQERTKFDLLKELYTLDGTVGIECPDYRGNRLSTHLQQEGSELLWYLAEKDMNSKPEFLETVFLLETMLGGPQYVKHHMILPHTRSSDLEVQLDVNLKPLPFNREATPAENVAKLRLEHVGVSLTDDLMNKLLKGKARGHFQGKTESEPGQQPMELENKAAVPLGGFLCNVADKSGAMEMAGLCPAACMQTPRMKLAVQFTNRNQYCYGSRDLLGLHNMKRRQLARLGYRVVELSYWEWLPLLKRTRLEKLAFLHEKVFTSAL
Chain of UniProt Q9NZN4 (Q9NZN4 whole entry, looked up): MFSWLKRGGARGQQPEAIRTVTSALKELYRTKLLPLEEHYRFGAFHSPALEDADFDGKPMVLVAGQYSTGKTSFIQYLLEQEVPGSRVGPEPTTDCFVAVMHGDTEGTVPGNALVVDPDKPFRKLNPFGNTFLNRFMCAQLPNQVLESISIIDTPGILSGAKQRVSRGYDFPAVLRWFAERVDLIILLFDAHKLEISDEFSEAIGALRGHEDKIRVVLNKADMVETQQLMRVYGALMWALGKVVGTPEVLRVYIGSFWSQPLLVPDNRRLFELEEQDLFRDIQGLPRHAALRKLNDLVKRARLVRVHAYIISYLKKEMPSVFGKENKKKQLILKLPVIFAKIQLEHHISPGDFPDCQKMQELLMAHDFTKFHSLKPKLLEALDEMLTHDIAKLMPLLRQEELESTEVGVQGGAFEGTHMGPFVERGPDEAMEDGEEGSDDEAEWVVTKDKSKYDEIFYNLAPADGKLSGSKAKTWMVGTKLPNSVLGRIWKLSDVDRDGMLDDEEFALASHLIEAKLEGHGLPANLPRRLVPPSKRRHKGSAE
Chain of UniProt Q9Y5Q0 (Q9Y5Q0 whole entry, looked up): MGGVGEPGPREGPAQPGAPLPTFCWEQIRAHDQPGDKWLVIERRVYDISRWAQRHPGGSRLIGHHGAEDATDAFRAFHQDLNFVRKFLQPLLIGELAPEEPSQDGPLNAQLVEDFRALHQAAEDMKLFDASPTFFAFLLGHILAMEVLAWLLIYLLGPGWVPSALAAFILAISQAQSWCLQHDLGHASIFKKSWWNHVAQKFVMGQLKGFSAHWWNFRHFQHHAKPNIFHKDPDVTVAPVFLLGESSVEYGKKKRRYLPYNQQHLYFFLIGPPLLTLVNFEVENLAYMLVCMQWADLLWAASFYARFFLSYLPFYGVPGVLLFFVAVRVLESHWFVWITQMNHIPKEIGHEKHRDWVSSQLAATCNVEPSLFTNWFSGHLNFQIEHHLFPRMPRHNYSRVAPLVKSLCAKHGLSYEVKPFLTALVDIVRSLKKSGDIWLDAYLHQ
Chain of UniProt Q8WWZ3 (Q8WWZ3 whole entry, looked up): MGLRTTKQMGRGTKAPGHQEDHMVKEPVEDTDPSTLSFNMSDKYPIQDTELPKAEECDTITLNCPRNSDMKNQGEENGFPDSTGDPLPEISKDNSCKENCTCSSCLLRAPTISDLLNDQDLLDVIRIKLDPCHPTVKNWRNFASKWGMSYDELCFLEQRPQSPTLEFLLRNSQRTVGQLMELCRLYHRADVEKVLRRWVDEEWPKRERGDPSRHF
Chain of UniProt Q15717 (Q15717 whole entry, looked up): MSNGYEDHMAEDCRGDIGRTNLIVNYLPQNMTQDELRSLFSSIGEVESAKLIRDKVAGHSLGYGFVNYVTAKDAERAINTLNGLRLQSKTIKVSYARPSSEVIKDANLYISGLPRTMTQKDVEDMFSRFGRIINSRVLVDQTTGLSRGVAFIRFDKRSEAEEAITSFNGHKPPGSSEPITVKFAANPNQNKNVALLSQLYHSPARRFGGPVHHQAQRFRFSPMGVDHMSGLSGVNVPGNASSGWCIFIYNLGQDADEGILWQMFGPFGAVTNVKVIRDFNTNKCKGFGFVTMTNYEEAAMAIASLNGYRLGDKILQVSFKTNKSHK

Target | log2 fold change [1] | log2 fold change [2] | log2 fold change [3] | log2 fold change [4] | log2 fold change [5] | log2 fold change [6] | log2 fold change [7] | log2 fold change [8] | log2 fold change [9] | log2 fold change [10] | log2 fold change [11] | log2 fold change [12] | log2 fold change [13] | log2 fold change [14] | log2 fold change [15]
EAPP (UniProt Q56P03) | 0.039 | 0.018 | 0.024 | -0.095 | -0.001 | 0.017 | 0.002 | 0.021 | 0.038 | -0.045 | -0.083 | 0.029 | -0.086 | 0.024 | 0.024
FPGT (UniProt O14772) | -0.006 | -0.004 | -0.057 | 0.029 | -0.014 | -0.105 | -0.036 | 0.046 | 0.035 | -0.03 | -0.014 | -0.574 (active) | 0.008 | -0.015 | -0.062
EIF2D (UniProt P41214) | -0.034 | 0.028 | -0.027 | -0.009 | 0.002 | -0.064 | 0.024 | 0.04 | 0.008 | -0.041 | 0.03 | -0.385 (active) | 0.032 | 0.04 | 0.02
FADS3 (UniProt Q9Y5Q0) | -0.091 | 0.216 | 0.102 | 0.166 | -0.061 | -0.019 | -0.081 | -0.008 | -0.069 | 0.07 | 0.21 | 0.247 | -0.126 | 0.004 | -0.185
EPHX2 (UniProt P34913) | 0.097 | -0.036 | 0.005 | 0.027 | 0.007 | 0.02 | 0.021 | -0.036 | -0.021 | -0.015 | 0.002 | 0.243 (active) | 0.002 | -0.021 | -0.058
EDC3 (UniProt Q96F86) | 0.045 | 0.016 | -0.022 | -0.031 | 0.004 | -0.006 | -0.069 | -0.019 | -0.014 | 0.017 | 0.02 | -0.277 (active) | 0 | -0.026 | 0.013
FASTKD5 (UniProt Q7L8L6) | -0.072 | 0.032 | -0.006 | 0.113 | -0.027 | -0.053 | 0.003 | 0.004 | 0.054 | 0.013 | 0.016 | -0.354 (active) | 0.053 | 0.022 | -0.008
EHD2 (UniProt Q9NZN4) | 0.007 | -0.02 | -0.018 | 0.019 | -0.084 | -0.074 | -0.047 | 0.09 | 0.029 | -0.042 | 0.005 | -0.282 (active) | 0.073 | 0.018 | 0.032
FAU (UniProt E9PR30) | 0.006 | 0.001 | -0.018 | 0.005 | 0.052 | 0.002 | 0.046 | -0.055 | 0 | -0.058 | 0.006 | 0.212 (active) | 0.047 | -0.006 | 0.016
FXR2 (UniProt P51116) | -0.066 | 0.032 | -0.027 | 0.003 | 0.074 | 0.025 | 0.015 | -0.034 | -0.012 | -0.003 | 0.033 | -0.25 (active) | -0.039 | -0.022 | -0.064
EPRS (UniProt P07814) | 0.005 | -0.002 | -0.039 | -0.01 | 0.039 | 0 | 0.011 | 0.039 | 0.002 | -0.026 | -0.01 | -0.365 (active) | 0.037 | 0.009 | 0.021
FBXO30 (UniProt Q8TB52) | 0.015 | -0.032 | 0.012 | 0.067 | 0.02 | 0.001 | 0.012 | -0.008 | -0.017 | 0.005 | -0.01 | -0.316 (active) | 0.042 | -0.019 | 0.013
ERLIN2 (UniProt O94905) | -0.009 | 0.001 | -0.013 | -0.019 | 0.03 | 0.021 | 0.012 | -0.038 | 0.012 | -0.01 | -0.012 | 0.032 | 0.019 | -0.005 | 0.016
EEF1AKMT4 (UniProt P0DPD7) | -0.01 | -0.064 | -0.051 | 0.04 | -0.109 | 0.075 | 0.004 | 0.105 | 0.096 | -0.064 | 0.053 | -0.312 (active) | 0.029 | 0.035 | 0.012
ELAVL1 isoform 2 (UniProt Q15717) | -0.035 | -0.014 | -0.029 | -0.009 | 0.037 | -0.079 | 0.003 | 0.034 | 0.008 | 0.03 | 0.042 | -0.326 (active) | 0.059 | -0.051 | 0
EDARADD (UniProt Q8WWZ3) | 0.076 | -0.036 | -0.004 | 0.008 | 0.023 | 0.07 | 0.065 | -0.05 | -0.032 | 0.019 | 0.022 | -0.168 | 0.02 | -0.05 | -0.057
EPN2 (UniProt O95208) | -0.001 | 0.01 | -0.011 | 0.017 | 0.054 | -0.016 | -0.07 | 0.021 | 0.01 | -0.016 | -0.005 | 0.156 | 0.02 | -0.001 | 0.012
FARSB (UniProt Q9NSD9) | -0.019 | -0.005 | -0.019 | 0.006 | 0.032 | -0.001 | 0.02 | 0.027 | 0.002 | -0.014 | -0.01 | 0.015 | 0.013 | -0.013 | 0.011
EXOC3 (UniProt O60645) | -0.013 | 0.012 | -0.06 | 0.039 | 0.021 | -0.115 | -0.018 | 0.063 | 0.005 | -0.005 | 0.018 | -0.221 (active) | 0.03 | 0.002 | -0.026
GCN1 (UniProt Q92616) | 0.015 | -0.017 | -0.071 | 0.001 | 0.066 | -0.072 | -0.01 | 0.047 | 0.001 | -0.037 | 0.01 | -0.374 (active) | 0.114 | 0.033 | -0.011
FAM114A2 (UniProt Q9NRY5) | 0.152 | 0.053 | -0.028 | 0.031 | 0.002 | 0.02 | -0.231 | 0 | 0.009 | -0.071 | -0.056 | 0.262 | -0.015 | -0.034 | 0
